This excerpt belongs to a sample that is enriched for hits.
Giardia FBPA inh – Giardia lamblia aldolase inhibition | Potency, µM (titrated, usually from 59.6 µM), for inactives: top-dose activity, negative = inhibition, actives largely listed as inhibitors | AID 2451 | purified Giardia FBPA | 0.71% of 290,000 active; also: potency is read from the fitted curve at half-maximal effect; % is scaled to controls: 0 for no effect and ±100 for the full control effect; nearly all actives have a fitted effect of over 55% in size
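40 nM FBPA preincubated 10 min at RT with compound (up to 57.5 uM final), then substrate plus GAPDH/TPI/NAD/arsenate coupling and diaphorase/resazurin added. Fluorescence read after 20 min at RT, 525/598 nm.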
RE007 growth inh – less growth of the S. pombe RE007 Vpr strain; 0.21% of 360,000 active; Potency, µM (doses to about 92.2 µM), for inactives: top-dose activity change, negative = less growth, actives largely listed as inhibitors; S. pombe RE007 Vpr strain, BacTiter-Glo ATP luminescence, 24 h; active = well fitted falling curve with a large enough effect; inconclusive = small, poorly fitted or top-dose-only effect; inactive = no such curve, though single readings can be large or run the other way; also: potency is read from the fitted curve at half-maximal effect; % is scaled to controls: 0 for no effect and ±100 for the full control effect; nearly all actives have a fitted effect of over 50% in size
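Fission yeast strain RE007, carrying one chromosomally integrated HIV-1 vpr copy, was seeded at OD 0.01 in PMG+AL medium with 23 nL pinned compound. After 24 h at 30 °C and 99% humidity, viability was read by BacTiter-Glo luminescence.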
Tb PYK inh – T. brucei pyruvate kinase inhibition. 0.12% of 410,000 active. Q57TT1. AID 624173. Potency, µM (doses to about 76.8 µM), for the others: at the highest dose activity, negative = inhibition, hits mostly inhibitors. TbPYK enzyme, Kinase-Glo Plus ATP luminescence, 45 min; also: potency is read from the fitted curve at half-maximal effect; % is scaled to controls: 0 for no effect and ±100 for the full control effect; nearly all actives have a fitted effect of over 50% in size
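Enzyme and substrate buffer are dispensed first and compound is pin-transferred. ADP at 130 uM final then starts the reaction, which runs 45 min at room temperature. Detection reagent is added for 10 min before luminescence is imaged.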
Shiga inhibitor – inhibitors of Shiga toxin in Vero cells. Vero cells, Shiga toxin protein synthesis inhibition reporter. inhibition, % at 38.7 µM. 9.2% of 290,000 active. AID 2315; in the data active = inhibition mostly above about 28%, no sharp cut-off; inactive = mostly below about 43%; also: 0% is about no effect
Cycloheximide cs – counter-screen hit for Shiga toxin inhibitors, cycloheximide. cell reporter, cycloheximide protein synthesis inhibition counterscreen. AID 2314. max response, %. 12% of 300,000 active; in the data active = max response mostly above about 13%, no sharp cut-off; inactive = mostly below about 14%; also: read at 38.3 µM for the half of the compounds with a filed dose; 0% is about no effect
LmPK inhibitor – inhibitors of Leishmania mexicana pyruvate kinase; 0.37% of 290,000 active; AID 1721; purified LmPK, Kinase-Glo ATP luminescence, 1 h; Q27686; Potency, µM (highest dose often 57.5 µM), without a hit: at the highest dose activity change, negative = inhibition, actives largely listed as inhibitors; also: potency is read from the fitted curve at half-maximal effect; % is scaled to controls: 0 for no effect and ±100 for the full control effect
Target sequence (Q27686 whole entry, looked up): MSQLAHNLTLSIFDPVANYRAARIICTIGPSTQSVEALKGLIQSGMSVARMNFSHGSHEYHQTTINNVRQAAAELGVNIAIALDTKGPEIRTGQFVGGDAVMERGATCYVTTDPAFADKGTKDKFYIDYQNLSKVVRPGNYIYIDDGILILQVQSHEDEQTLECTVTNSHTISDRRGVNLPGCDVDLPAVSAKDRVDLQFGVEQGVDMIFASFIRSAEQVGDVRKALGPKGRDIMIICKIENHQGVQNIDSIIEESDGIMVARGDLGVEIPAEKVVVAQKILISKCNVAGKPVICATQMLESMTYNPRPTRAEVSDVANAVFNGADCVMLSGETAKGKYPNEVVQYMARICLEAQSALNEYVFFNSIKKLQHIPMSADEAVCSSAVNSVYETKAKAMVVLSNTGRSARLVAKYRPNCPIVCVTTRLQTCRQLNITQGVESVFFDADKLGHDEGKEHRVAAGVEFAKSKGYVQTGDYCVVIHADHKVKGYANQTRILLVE
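Purified LmPK (0.1 nM) converted ADP (0.1 mM) to ATP with PEP (0.5 mM) in imidazole buffer pH 7.2 with KCl and MgCl2, 1 h at room temperature. ATP was read by Kinase-Glo luminescence; data normalized to uninhibited and no-enzyme controls.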
* hit, by the source's call; ? = inconclusive; . = no result given; [ ] = remark or other dose. Unless noted, calls follow the shape of the dose curve; as a rule, active = well fitted curve in the direction sought with a large enough effect; inconclusive = small, poorly fitted or top-dose-only effect, or another doubt; inactive = no such curve, though single readings can be large; an effect the other way counts as inactive or inconclusive.

SMILES	Giardia FBPA inh	RE007 growth inh	Tb PYK inh	Shiga inhibitor	Cycloheximide cs	LmPK inhibitor
Cn1c(SCc2cccnc2)nnc1-c1c[nH]c2ccccc12	4%	10%	1%	8	8	-1%
COc1cc(OC)c(C(=O)NCC2CCCO2)cc1OC (configuration not stated)	-1%	23%	4%	1	0	1%
Fc1ccc(-c2nnc(CSc3nnc(-c4cccs4)o3)o2)cc1	-4%	2%	-10%	28	10	1%
CCOC(=O)Cn1c(-c2ccccn2)nc2ccccc21	0%	-16%	-11%	20	-3	-2%
COC(=O)C(C)CCCC(C)CCCC(C)CCCC(C)C (configuration not stated)	-3%	.	.	-6	-7	.
c1ccc(C2=Nc3cccnc3C(c3ccccc3)=NN2)cc1	2%	1%	-10%	92*	34*	7%
COc1ccc(OC)c(S(=O)(=O)Nc2cccc3ccc(O)cc23)c1	.	12%	-20%	.	.	.
Cn1c(SCC(=O)c2ccc3c(c2)OCCO3)nnc1C(F)(F)F	-2%	12%	-13%	34	22*	3%
Cc1ccc(OCCSc2nc3ccccc3n2CC(=O)N2CCCCC2)c(C)c1	.	.	-10%	.	.	.
Cc1nc2ccccc2c2oc(C(=O)N3CCC(C)CC3)cc12	3%	-1%	3%	60*	20*	6%
CCCN1CCN(c2nnc(-n3cccc3C(=O)Nc3ccccc3C(F)(F)F)s2)CC1	.	.	4%[15.4 µM]	.	.	.
O=c1c2ccccc2nc(SCc2cn3ccsc3n2)n1-c1ccc(F)cc1	5%	20%	-9%	2	1	7%
CCOC(=O)c1cccc(NC(=S)NCc2ccc(C)cc2)c1	-5%	10%	-4%	-2	-1	-1%
O=C(O)c1ccccc1CSc1nnc2c(n1)[nH]c1ccccc12	9%	?	?	17	-3	-23%
CCOC(=O)c1cnc(-n2nc(C)cc2C)nc1N(C)C	16%	11%	2%	48*	18*	-12%
CC1CCN(C(=O)CCCOc2ccc(Cl)cc2)CC1	3%	-14%	-2%	55*	33*	-1%
COc1cccc(-c2cc(C(=O)Nc3ccc4c(c3)OCO4)no2)c1	2%	2%	-1%	2	-3	-5%
Cc1ccc(NC(=O)COc2ccccc2C=O)cc1Cl	4%	0%	1%	29	26*	-5%
CCN1CCN(C(=S)NC(=O)/C=C/c2cccs2)CC1	-13%	-25%	-2%	3	17	1%
Cc1ccc(CSc2nnc(SCC(=O)N/N=C/c3c[nH]c4ccccc34)s2)cc1	?	-24%	-1%	42	19*	6%
COc1ccc(N=C2NC(=O)/C(=C/c3ccco3)S2)cc1	-5%	0%	-4%	36	36*	2%
CCOC(=O)c1cn2nc(Oc3ccc(NC(C)=O)cc3)ccc2n1	2%	-7%	9%	59*	25*	-2%
Cc1ccc(-c2noc(-c3cccs3)n2)cc1	13%	-9%	-4%	67*	70*	?
CCOc1ccc(-c2csc3nc[nH]c(=O)c23)cc1	8%	9%	-5%	110*	30*	0%
COc1ccc(O)c(C(=O)c2cnc3onc(C)c3c2)c1	0%	-6%	-4%	17	21*	5%
SMILES	Giardia FBPA inh	RE007 growth inh	Tb PYK inh	Shiga inhibitor	Cycloheximide cs	LmPK inhibitor
CC(=O)C1CCC2C3CCC4=CC(=O)CCC4(C)C3(F)C(O)CC12C (configuration not stated)	.	-9%	2%	.	.	.
O=C(Nc1ccc(NC(=S)NC(=O)c2cccs2)cc1)c1ccccc1	-11%	2%	4%	-2	11	1%
O=C(NNC(=O)c1cccs1)c1ccc(Br)cc1	5%	-3%	1%	40	18*	2%
Cc1ccc(C(=O)N2N=C(c3ccc(Br)cc3)CC2c2ccccc2O)cc1 (configuration not stated)	6%	1%	-6%	6	13*	-7%
Cc1ccc(N=Nc2c(C)[nH]n(C(N)=S)c2=O)cc1	-1%	-12%	4%	56	26	-2%
C=C1C[C@@H]2[C@H]3CCC4=CC(=O)C=C[C@]4(C)[C@@]3(F)[C@@H](O)C[C@]2(C)[C@]1(O)C(=O)COC(C)=O	.	.	2%	.	.	.

High-throughput results (PubChem)
